# Laboratory results reported in PubChem BioAssay (Tox21).
# Inconclusive results are not listed. Where a call stands in place of a potency, no number is given. The source made the active and inactive calls. Calls follow the shape of the dose curve; as a rule, active = well fitted cell-killing curve with a large enough effect in the repeat runs; inconclusive = weak or mixed curves, or effect the other way; inactive = flat fitted curve, though single readings scatter.
# Assay: Nuclear factor erythroid 2-related factor 2/antioxidant responsive element (Nrf2/ARE) small molecule agonists: qHTS cell viability counter screen in human keratinocytes (AID 1919968); also: nearly all actives have a fitted effect of over 55% in size
# Procedure, shortened: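 Parallel cytotoxicity read: KeratinoSens HaCaT cells, compound treatment 23 h, viability by CellTiter-Fluor fluorescence 1 h post-reagent.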
# Potency is read from the fitted curve at half-maximal effect.
row,SMILES,Potency
1,CC(=O)[O-].CC(=O)[O-].O.O.[Cd+2],42.7 µM (active)
2,CC1CCCC1,inactive
